Test [1] is described as follows: qHTS assay to test for compound auto fluorescence at 535 nm (green) in HEK293 cells (AID 720680). In general terms: In qHTS, concentration-response curves come from the screen itself.
Test [2] in a line: qHTS assay to test for compound auto fluorescence at 460 nm (blue) in HEK293 cell free culture (AID 720681). Put shortly:
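Compounds were added to cell-free DMEM with 10% FBS and fluorescence read directly. The blue channel used 405 nm excitation and 460 nm emission, with triamterene as the reference fluorophore.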

A short description of test [3]: qHTS assay to test for compound auto fluorescence at 535 nm (green) in HEK293 cell free culture (AID 720682). Put shortly: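 No cells present: wells hold DMEM supplemented with 10% FBS, into which compound or vehicle is pinned. Green emission is then recorded (485 nm excitation, 535 nm emission) and scaled to fluorescein.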
Test [4] in a line: qHTS assay to test for compound auto fluorescence at 590 nm (red) in HEK293 cell free culture (AID 720683). Put shortly:
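Cell-free wells of DMEM with 10% FBS received compound, and intrinsic fluorescence was read at excitation/emission 540/590 nm. Values expressed as equivalence to Rose Bengal sodium.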

Test [5] in a line: qHTS assay to test for compound auto fluorescence at 590 nm (red) in HepG2 cell free culture (AID 720684). The method in brief: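 Rose Bengal sodium served as the reference for red signal. Test compounds were dispensed into serum-containing MEM (10% FBS) without cells, and plates were read at 540/590 nm.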
Test [6] in a line: qHTS assay to test for compound auto fluorescence at 460 nm (blue) in HepG2 cell free culture (AID 720685). Put shortly: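 Cell-free plates of MEM plus 10% FBS received 23 nL compound or DMSO vehicle; blue-channel (405/460 nm) intensity scored against triamterene as reference fluorophore.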
Test [7] in a line: qHTS assay to test for compound auto fluorescence at 535 nm (green) in HepG2 cell free culture (AID 720686).
Test [8] is described as follows: qHTS assay to test for compound auto fluorescence at 460 nm (blue) in HepG2 cells (AID 720687). The method in brief:
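HepG2 cells in MEM with 10% FBS, attached overnight at 37 C, were exposed to compound or DMSO for 1 hr at 37 C, 5% CO2. Blue fluorescence was read at 405/460 nm, with triamterene as reference fluorophore.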

Test [9] deals with Glucocorticoid receptor (Homo sapiens) (UniProt P04150). Nature of the test: qHTS assay to identify small molecule agonists of the glucocorticoid receptor (GR) signaling pathway (AID 720691; active = well fitted activation curve with a large enough effect in the signal ratio in the repeat runs, not every such curve was filed as active; the % refers to the signal ratio). Particulars: GR-bla HeLa, beta-lactamase reporter ratio, 18 h; activation: at 62.4 µM (top of the series). Put shortly: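 Measures GR pathway activation through a GRE-beta-lactamase reporter stably integrated in HeLa cells, with 18 h compound treatment at 37 C and fluorescence detection using a FRET substrate.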

For test [10] the target is unchanged. Description: qHTS assay to identify small molecule antagonists of the glucocorticoid receptor (GR) signaling pathway (AID 720692; active = well fitted inhibition curve with a large enough effect in the signal ratio in the repeat runs, not every such curve was filed as active; the % refers to the signal ratio; also: potency is read from the fitted curve at half-maximal effect). Put shortly:
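Tox21 10K library screened in concentration-response for blockade of dexamethasone (5 nM final)-induced GRE-bla reporter activity in HeLa cells; 18 h treatment, fluorescence read.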

Records with an inconclusive call do not appear. Activity calls are given as the source filed them. Unless noted, calls follow the shape of the dose curve; as a rule, active = well fitted curve in the direction sought with a large enough effect in the repeat runs; inconclusive = weak or mixed curves; inactive = flat fitted curve, though single readings scatter.

Sequence of Glucocorticoid receptor (Homo sapiens) (P04150 whole entry, looked up): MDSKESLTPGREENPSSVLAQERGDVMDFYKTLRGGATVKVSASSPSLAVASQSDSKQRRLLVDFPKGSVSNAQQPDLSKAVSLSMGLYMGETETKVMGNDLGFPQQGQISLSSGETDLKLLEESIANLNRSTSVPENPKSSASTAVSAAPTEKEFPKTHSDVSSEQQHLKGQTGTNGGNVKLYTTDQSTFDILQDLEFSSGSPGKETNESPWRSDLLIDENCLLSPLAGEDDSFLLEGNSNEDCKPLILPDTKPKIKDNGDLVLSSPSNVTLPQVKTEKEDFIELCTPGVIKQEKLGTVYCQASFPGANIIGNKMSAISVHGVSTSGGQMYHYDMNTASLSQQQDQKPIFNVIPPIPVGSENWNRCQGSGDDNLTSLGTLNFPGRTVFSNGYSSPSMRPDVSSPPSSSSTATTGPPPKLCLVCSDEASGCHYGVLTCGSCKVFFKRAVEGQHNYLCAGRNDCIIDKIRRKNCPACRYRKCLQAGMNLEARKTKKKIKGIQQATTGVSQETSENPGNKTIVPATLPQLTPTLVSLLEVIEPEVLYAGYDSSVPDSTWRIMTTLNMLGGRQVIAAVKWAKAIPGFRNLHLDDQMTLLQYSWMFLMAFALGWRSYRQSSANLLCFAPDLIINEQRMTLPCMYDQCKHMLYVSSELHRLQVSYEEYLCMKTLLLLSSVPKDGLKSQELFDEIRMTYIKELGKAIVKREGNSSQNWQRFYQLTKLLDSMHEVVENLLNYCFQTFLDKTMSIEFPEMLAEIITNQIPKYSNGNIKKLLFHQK

Consider `CCCCC(=O)N(Cc1ccc(-c2ccccc2-c2nn[nH]n2)cc1)[C@@H](C(=O)O)C(C)C`, for which the Potency entry in test [1], in test [2], in [3], in test [4], in [5] and in [7] was “inactive” each time. For the same compound, the Potency result in [9] and in test [10] was “inactive” throughout. The result in [6] and in test [8] was inactive.

As to `C=CCSSSCC=C`, the Potency entry in test [1], in test [2], in test [3], in test [4], in [5] and in test [7] was “inactive” throughout. Also, the Potency result in [9] and in test [10] was “inactive” throughout. For the same compound, the result in [6] and in test [8] was inactive.

For the compound `CN1c2c(nc(N)[nH]c2=O)NCC1CNc1ccc(C(=O)NC(CCC(=O)O)C(=O)O)cc1` (stereo not given), the Potency entry in test [1], in test [2], in test [3], in test [4], in test [5] and in test [7] was “inactive” each time. Moreover, the Potency result in test [9] and in test [10] was “inactive” throughout. The compound was classed as inactive in test [6] and in test [8].

On to `NCCCNCCCCNC(=O)C(O)NC(=O)CCCCCCN=C(N)N` (stereo not given), for which the Potency entry in [1], in test [2], in test [3], in test [4], in [5] and in test [7] was “inactive” throughout. Further, the Potency result in test [9] and in test [10] was “inactive” in each case. Also, the compound was called inactive in [6] and in test [8].

As for `CC(C)(CO)[C@@H](O)C(=O)NCCC(=O)NCCSSCCNC(=O)CCNC(=O)[C@H](O)C(C)(C)CO`, the Potency result in test [1], in [2], in [3], in test [4], in test [5] and in [7] was “inactive” throughout. The Potency entry in [9] and in test [10] was “inactive” throughout. For the same compound, the compound was called inactive in [6] and in test [8].

For `COc1cc2c(cc1OC)[C@@H](c1ccccc1)CN(C)CC2`, the Potency result in [1], in [2], in test [3], in test [4], in test [5] and in test [7] was “inactive” throughout. For the same compound, the Potency result in test [9] and in [10] was “inactive” throughout. The result in test [6] and in [8] was inactive.

On to `CCCCCC(O)/C=C/C=O` (stereo not given), for which the Potency result in test [1], in test [2], in test [3], in test [4], in [5] and in test [7] was “inactive” in each case. The Potency entry in test [9] and in test [10] was “inactive” each time. The outcome in test [6] and in test [8] was inactive.

For `CCOC(=O)C1=C[C@@H](OC(CC)CC)[C@H](NC(C)=O)[C@@H](N)C1`, the Potency result in test [1], in test [2], in [3], in test [4], in test [5] and in test [7] was “inactive” throughout. Also, the Potency result in [9] and in test [10] was “inactive” each time. The result in test [6] and in test [8] was inactive.

For the compound `CC1=C(/C=C/C(C)=C/C=C/C(C)=C/C=C/C=C(C)/C=C/C=C(C)/C=C/C2=C(C)C[C@@H](O)CC2(C)C)C(C)(C)C[C@H](O)C1`, the Potency entry in test [1], in [2], in test [3], in test [4], in [5] and in test [7] was “inactive” in each case. In addition, the Potency entry in test [9] was “inactive”. Moreover, the result in [6] and in [8] was inactive. Moreover, the Potency in test [10] was 23.9 µM (active).

Regarding `O=C(Nc1ccc(/C=C/c2ccc(NC(=O)c3cc(S(=O)(=O)O)c4cccnc4c3O)cc2S(=O)(=O)O)c(S(=O)(=O)O)c1)c1cc(S(=O)(=O)O)c2cccnc2c1O`, the Potency entry in test [1], in [2], in test [3], in test [4], in [5] and in [7] was “inactive” in each case. Moreover, the Potency entry in test [9] and in test [10] was “inactive” throughout. The result in test [6] and in [8] was inactive.

Consider `CN1CCCC(CN2c3ccccc3Sc3ccccc32)C1` (stereo not given), for which the Potency entry in test [1], in test [2], in test [3], in [4], in [5] and in test [7] was “inactive” in each case. Also, the Potency result in [9] and in test [10] was “inactive” throughout. In addition, the call in test [6] and in test [8] was inactive.

In the case of `CCCC(=O)Nc1c(I)cc(I)c(CC(CC)C(=O)O)c1I` (stereo not given), the Potency entry in [1], in test [2], in test [3], in test [4], in test [5] and in test [7] was “inactive” in each case. The Potency result in test [9] and in [10] was “inactive” each time. Further, the result in test [6] and in test [8] was inactive.

For `C[N+]1(C)CCN(CC(O)(c2ccccc2)C2CCCCC2)CC1` (stereo not given), the Potency result in test [1], in test [2], in [3], in test [4], in test [5] and in [7] was “inactive” in each case. The Potency entry in [9] and in [10] was “inactive” in each case. The result in [6] and in test [8] was inactive.

Take `CN1[C@@H]2CC[C@H]1CC(OC(c1ccccc1)c1ccccc1)C2` (stereo not given in full): the Potency result in test [1], in test [2], in test [3], in test [4], in test [5] and in test [7] was “inactive” each time. Also, the Potency result in [9] and in test [10] was “inactive” throughout. For the same compound, the compound was called inactive in test [6] and in [8].

Regarding `O=C(O)c1cc2ccccc2c(Cc2c(O)c(C(=O)O)cc3ccccc23)c1O`, the Potency result in [1], in [2], in [3], in test [4], in test [5] and in test [7] was “inactive” each time. The Potency result in [9] and in test [10] was “inactive” throughout. In addition, the compound was called inactive in test [6] and in test [8].

As for `OC[C@@H](O)C(O)[C@H](O)CO`, the Potency entry in [1], in test [2], in [3], in test [4], in [5] and in test [7] was “inactive” throughout. The Potency result in test [9] and in [10] was “inactive” throughout. Moreover, the compound was called inactive in test [6] and in test [8].

Regarding `O=C1N=C2SCCN2C(=O)C1Cc1ccc(Cl)cc1` (stereo not given), the Potency entry in [1], in test [2], in test [3], in [4], in test [5] and in test [7] was “inactive” throughout. The Potency entry in test [9] and in test [10] was “inactive” each time. The outcome in test [6] and in [8] was inactive.

With `O=C(O)COc1ccc(CCNS(=O)(=O)c2ccccc2)s1`, the Potency result in test [1], in [2], in test [3], in test [4], in test [5] and in [7] was “inactive” throughout. Also, the Potency entry in test [9] and in test [10] was “inactive” throughout. In addition, the outcome in [6] and in [8] was inactive.
